The record followed here is PubChem BioAssay (NCI).

The panel holds about 83,000 compounds, 20% with a hit somewhere; the sample as a whole holds those more often.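 Growth was measured after 48 h exposure to one concentration of compound in 96-well plates. Values under 10 count as active.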 A number with no mark means an inactive call. Calls of active or inactive are those of the source.

Test systems include HCT-15 colon; HT29 colon; SNB-75 CNS; SNB-19 CNS; PC-3 prostate; SK-MEL-5 melanoma; UACC-62 melanoma; LOX IMVI melanoma; SK-MEL-28 melanoma; SK-MEL-2 melanoma; EKVX NSCLC; SN12C renal; UO-31 renal; TK-10 renal; ACHN renal; CAKI-1 renal; A498 renal; CCRF-CEM leukemia; MOLT-4 leukemia.
Holding throughout (assay): NCI-60 one-dose screen, 48 h (100 = growth as untreated, 0 = no growth, -100 = all killed)
Common to all, as to conditions: 10 µM

As for `CC(=O)Nc1nc(-c2ccc(N3CCN(C)CC3)c(NS(=O)(=O)c3cccc4c(N(C)C)cccc34)c2)cs1`, the growth is 18.5% with HCT-15 colon; 21.7% in the experiment on HT29 colon; 56.5% with SNB-75 CNS; 58.8% in the experiment with SNB-19 CNS; 48.7% with PC-3 prostate; 12.5% in the experiment with SK-MEL-5 melanoma. For the same compound, the growth was 13.1% with UACC-62 melanoma; -35.6% (active) in the experiment with LOX IMVI melanoma; -80.1% (active) in the experiment with SK-MEL-28 melanoma; 65.3% in the experiment with SK-MEL-2 melanoma; 69.9% in the experiment with EKVX NSCLC; 75.6% with SN12C renal. Also, the growth in the experiment with UO-31 renal is 60%; in the experiment with TK-10 renal it was 84.3%; in the experiment on ACHN renal, 60.7%; with CAKI-1 renal, 66.5%; in the experiment on A498 renal it was 117%; in the experiment on CCRF-CEM leukemia it was 8.38% (active).
Regarding `O=C(Cn1nc(-c2ccccc2)ccc1=O)NN1C(=O)c2ccccc2C1=O`, the growth in the experiment with HCT-15 colon was 99.2%; in the experiment on HT29 colon, 120%; with SNB-75 CNS it was 107%; with SNB-19 CNS, 89.8%; in the experiment with PC-3 prostate it was 97.8%; in the experiment with SK-MEL-5 melanoma it was 100%. Also, the growth in the experiment on UACC-62 melanoma is 106%; with LOX IMVI melanoma it was 92.7%; in the experiment with SK-MEL-28 melanoma, 108%; in the experiment on SK-MEL-2 melanoma, 104%; in the experiment on EKVX NSCLC, 101%; with SN12C renal it was 123%. Also, the growth is 85.8% in the experiment with UO-31 renal; 105% in the experiment on TK-10 renal; 99% in the experiment on ACHN renal; 95.3% in the experiment with CAKI-1 renal; 103% in the experiment on A498 renal; 102% in the experiment with CCRF-CEM leukemia. For the same compound, the growth in the experiment with MOLT-4 leukemia was 108%.
Take `Cc1ccc(-c2nc3ccc(C(=O)N=Nc4c(O)[nH]c5ccc([N+](=O)[O-])cc45)cc3[nH]2)cc1`: the growth in the experiment on HCT-15 colon is 104%; with HT29 colon it was 66.6%; in the experiment on SNB-75 CNS, 78.4%; in the experiment on SNB-19 CNS, 55.4%; in the experiment with PC-3 prostate, 60.8%; with SK-MEL-5 melanoma, 89.3%. Moreover, the growth is 85.6% with UACC-62 melanoma; 54.9% in the experiment on LOX IMVI melanoma; 60.4% in the experiment with SK-MEL-28 melanoma; 101% with SK-MEL-2 melanoma; 101% in the experiment on EKVX NSCLC; 48.8% in the experiment with SN12C renal. The growth was 81.7% with UO-31 renal; 107% in the experiment on TK-10 renal; 97% with ACHN renal; 95.9% in the experiment on CAKI-1 renal; 116% with A498 renal; 61.2% with CCRF-CEM leukemia.
Consider `Cc1ccc(C(C)C)cc1NC(=O)c1ccccc1O`, for which the growth with HCT-15 colon was 35%; in the experiment on HT29 colon, 103%; in the experiment on SNB-75 CNS, 46.4%; in the experiment on SNB-19 CNS it was 37.2%; in the experiment on PC-3 prostate, 33.4%; in the experiment with SK-MEL-5 melanoma, -45.5% (active). The growth in the experiment on UACC-62 melanoma was 9.83% (active); in the experiment on LOX IMVI melanoma it was 40.1%; in the experiment on SK-MEL-28 melanoma it was 31.1%; in the experiment with SK-MEL-2 melanoma, 25.4%; in the experiment with EKVX NSCLC, 49.7%; with UO-31 renal, 16.6%. The growth in the experiment with TK-10 renal was 69.4%; in the experiment with ACHN renal, 44.7%; in the experiment with CAKI-1 renal, 32.3%; with A498 renal it was 67.8%; with CCRF-CEM leukemia it was 24.5%.
Regarding `OCCCNc1oc(-c2ccccc2)nc1[P+](c1ccccc1)(c1ccccc1)c1ccccc1`, the growth in the experiment with HCT-15 colon was 45.9%; in the experiment with HT29 colon it was 6.51% (active); in the experiment with SNB-75 CNS, -2.93% (active); in the experiment with SNB-19 CNS, 4.56% (active); with PC-3 prostate it was 9.56% (active); in the experiment with SK-MEL-5 melanoma it was -100% (active). Further, the growth was -70.2% (active) with UACC-62 melanoma; -16.6% (active) in the experiment with LOX IMVI melanoma; 7.68% (active) in the experiment on SK-MEL-28 melanoma; -34.1% (active) in the experiment with SK-MEL-2 melanoma; 14.3% with EKVX NSCLC; -0.273% (active) in the experiment with SN12C renal. Further, the growth in the experiment on UO-31 renal was 69.8%; in the experiment on TK-10 renal, 20.9%; in the experiment on ACHN renal, 51%; in the experiment on CAKI-1 renal it was 58.6%; with A498 renal, 22.5%; in the experiment with CCRF-CEM leukemia, 10.5%. Also, the growth in the experiment on MOLT-4 leukemia is 6.77% (active).
Turning to `Cn1c(O)c(N=Nc2nc(-c3cc4ccccc4oc3=O)cs2)c2cc(Br)ccc21`, the growth in the experiment with HCT-15 colon is 88.5%; with HT29 colon, 118%; with SNB-75 CNS it was 54.7%; in the experiment with SNB-19 CNS, 12.5%; in the experiment with PC-3 prostate it was 102%; in the experiment on SK-MEL-5 melanoma, 96%. Further, the growth in the experiment on UACC-62 melanoma is 65%; with LOX IMVI melanoma it was 56.7%; in the experiment with SK-MEL-28 melanoma it was 99.8%; in the experiment on SK-MEL-2 melanoma, 31.8%; in the experiment on EKVX NSCLC it was 65.4%; with SN12C renal, 73.8%. Moreover, the growth in the experiment with UO-31 renal is 77.9%; in the experiment with TK-10 renal it was 56.8%; in the experiment with ACHN renal it was 35.4%; in the experiment with CAKI-1 renal, 75.7%; in the experiment with A498 renal it was 16.5%; with CCRF-CEM leukemia, 97.7%. For the same compound, the growth in the experiment on MOLT-4 leukemia was 104%.
On to `CC1(C)CC[C@]2(C(=O)NCCCNCCCCNCCCN)CC[C@]3(C)C(=CC[C@@H]4[C@@]5(C)Cc6c([nH]c7ccccc67)C(C)(C)[C@@H]5CC[C@]43C)[C@H]2C1`, for which the growth in the experiment on HCT-15 colon was 85%; in the experiment with HT29 colon, 92.4%; in the experiment with SNB-75 CNS it was 101%; in the experiment with SNB-19 CNS, 57.9%; in the experiment on PC-3 prostate, 65.8%; in the experiment with SK-MEL-5 melanoma it was 81.5%. The growth is 116% with UACC-62 melanoma; 92.6% in the experiment on LOX IMVI melanoma; 102% in the experiment with SK-MEL-28 melanoma; 101% in the experiment with SK-MEL-2 melanoma; 90.7% in the experiment on EKVX NSCLC; 91.4% in the experiment with SN12C renal. In addition, the growth is 71% in the experiment with UO-31 renal; 96.9% with TK-10 renal; 93.9% in the experiment with ACHN renal; 78% with CAKI-1 renal; 147% in the experiment on A498 renal; 64.4% in the experiment with CCRF-CEM leukemia.
Consider `CN1CCO/C1=C(/NC(=O)c1ccc(Cl)cc1)[P+](c1ccccc1)(c1ccccc1)c1ccccc1`, for which the growth with HCT-15 colon was 107%; with HT29 colon, 57.7%; with SNB-75 CNS it was 91.6%; in the experiment with SNB-19 CNS, 76.5%; with PC-3 prostate, 68.2%; in the experiment with SK-MEL-5 melanoma it was 70.3%. In addition, the growth was 48.5% in the experiment on UACC-62 melanoma; 39.8% in the experiment with LOX IMVI melanoma; 75.5% in the experiment on SK-MEL-28 melanoma; 90.9% in the experiment with SK-MEL-2 melanoma; 81.2% with EKVX NSCLC; 92.4% in the experiment with SN12C renal. Further, the growth was 86.7% with UO-31 renal; 99.6% with TK-10 renal; 110% in the experiment with ACHN renal; 103% in the experiment on CAKI-1 renal; 125% with A498 renal; 77.9% in the experiment with CCRF-CEM leukemia. For the same compound, the growth in the experiment on MOLT-4 leukemia was 87.9%.
For the compound `Cc1ccc(NCC(=O)Nn2c(COc3ccccc3)nc3ccccc3c2=O)cc1`, the growth in the experiment on HCT-15 colon was 93%; with HT29 colon it was 92.4%; in the experiment on SNB-75 CNS, 23.4%; in the experiment on SNB-19 CNS it was 6.78% (active); in the experiment with PC-3 prostate, 74.2%; with SK-MEL-5 melanoma it was 85.9%. The growth in the experiment with UACC-62 melanoma was 61.3%; in the experiment with LOX IMVI melanoma it was 91.6%; in the experiment on SK-MEL-28 melanoma it was 91.3%; in the experiment with SK-MEL-2 melanoma, 87.2%; with EKVX NSCLC, 84.6%; in the experiment with SN12C renal, 40.4%. In addition, the growth in the experiment on UO-31 renal is 80.8%; with TK-10 renal, 86.9%; in the experiment with ACHN renal, 72.8%; with CAKI-1 renal it was 44.3%; in the experiment with A498 renal it was 91.9%; in the experiment on CCRF-CEM leukemia, 101%. The growth in the experiment on MOLT-4 leukemia is 106%.
